Substitutions are numbered along the chain they refer to. In all, about 24,000 sequences were measured (“enrichment r”: median about 0.99, highest 2% from about 3.7 on). The sample holds the highest values, similar sequences and a random draw of the others, so the mix is not that of the screen.
B1: 112904347_112904467_7746_CDS_ENSMUSG00000036862_ENSMUST00000078482|mouse|control|control (ssRNA)
RNA: GGGAGUUCUACAGUCCGACGAUCUGUGGCCUCCAGGGUGAGCAGGGUGGAACCAGGGGGCAAAUCUUCAGACACAGCAACACGGUAGUGUGGCAAUGUGAAGCUUGGGGCAUGGUCAUUCUGGUCCUUCAGCUGCACAUGCACCAACAGAGGAUUGAGCAUCA
B2: chrX:40988281:40988282:+_ENSG00000124486_ENST00000378308|hu_mus|FALSE|FALSE (ssRNA)
RNA: GGGAGUUCUACAGUCCGACGAUCUUCAAUCUGUGGAGGAGCAUCACCUUGACCUUGCUCAUCAGGAGGAGUUGCAGGGGAAUUUUCAUUGGACGAAUCAGGCGAUGAAGUCUGAUUCUGUUGGAGGGGGGGCUGAGACUGUCCCAACAGAGGAUUGAGCAUCA
B3: chr6:17872010:17872011:+_ENSMUSG00000029534_ENSMUST00000127322|mus_mus|motif|central (ssRNA)
RNA: GGGAGUUCUACAGUCCGACGAUCUCACUGUCUCCUCUCUUCAGGAUGUGUUCUGGUGGGAGGAUUAAGCUUUUCAUUUCGGGUAGAUAUUUUGGCACGUGUGGAUUAAAUUCCACAGCUCUGUGGAUGGCUUCUACUGCAUUCCAACAGAGGAUUGAGCAUCA
B4: chr9:37441256:37441257:-_ENSG00000168795_ENST00000307750|hu_hu|FALSE|FALSE (ssRNA)
RNA: GGGAGUUCUACAGUCCGACGAUCAGGCCCAGCCUCUGGACUCAACAAAUAGGGGGCCUCACUCUCCAGCCUGCAGUCACUAGUGGUGUUUGGAAUAUUAUCAUCAUUGUUCUGAUUUGCAGUAAAGUUAUUUCCUCUGCUCUUCAACAGAGGAUUGAGCAUCA
B5: 80013064_80013876_841_CDS_ENSG00000169727_ENST00000578552|human|control|control (ssRNA)
RNA: GGGAGUUCUACAGUCCGACGAUCCUCAGGGAAGUCACAGUGAUCAAAGGAAGCCAGCAGGAGGCACUUGGCAGCCUGCUUGUACUUCCUGGCGGCCAGCUCUGCCAAGCCUGCGGCACACUUGAGCUUGGUGAGGAUGGCCUGCAACAGAGGAUUGAGCAUCA
B6: chrX:40988281:40988282:+_ENSG00000124486_ENST00000378308|hu_hu|FALSE|FALSE (ssRNA)
RNA: B2 RNA with U29G, A36U, A39G, A63U, A66G, A75C, C93A
B7: 5790880_5791000_6181_CDS_ENSG00000108021_ENST00000328090|human|control|control (ssRNA)
RNA: GGGAGUUCUACAGUCCGACGAUCGAAGUUCAACGACGACUCAUAGCCAUCUGUGGGAACAUCUUUUUUCCUGGUGUAACUACCUCUUAAAGUAUAAGAAUCCUCCAAAUCCAGUCUGGGAUUUCUACAAUCACCAAGCAGGUCCAACAGAGGAUUGAGCAUCA
B8: chr12:133780691:133780692:+_ENSG00000090612_ENST00000541009|hu_hu|motif|central (ssRNA)
RNA: GGGAGUUCUACAGUCCGACGAUCUCAUAUGGUUUUUCACCUGAAUGAGUUCUCAUGUGUAUAAUUAGGUAUGACUUGCUGCGGAAAGCUUUCCCACAUUCACUGCACCCAUAAGGCUUUUCCCCUGCAUGAGUUCGCUGAUGUCAACAGAGGAUUGAGCAUCA
B9: 5036412_5036532_457_CDS_ENSMUSG00000022536_ENSMUST00000115844|mouse|control|control (ssRNA)
RNA: GGGAGUUCUACAGUCCGACGAUCGCCUGAAGUCACCCUCUUCUUUCCUUCUCCCAUGUUCUUCUUCACCUUCCCUUCAGACAGGCUAAGCUUGCGUUUCUCAUCACCUGAGUUUGGCCUACUUCUCUCCUCACUGGAAUUACGCAACAGAGGAUUGAGCAUCA
B10: chr5:37680062:37680063:+_ENSMUSG00000029121_ENSMUST00000031004|mus_hu|mus_mus_mus_hu_False|58_98 (ssRNA)
RNA: GGGAGUUCUACAGUCCGACGAUCUUUGGGUGUAGCUGGCACCUCGUACACAGGACCGUCAUACAUGCCCCUGGAAACACUAUGCAAUCCAAAAACCUUAUUCCUGAUUUUGACGCGCUGGUACAGGUGCUCCGGGAACGCCUUCAACAGAGGAUUGAGCAUCA
B11: chr2:27118074:27118075:-_ENSMUSG00000009621_ENSMUST00000056176|mus_hu|FALSE|FALSE (ssRNA)
RNA: GGGAGUUCUACAGUCCGACGAUCAUUCACAGAUAUAUAACGGGAGAUUUGGAUGAAAUAAUUACAAACUUUUUUCCCCUUAAAAAACAAACAAGCCAAACAAAACACAAACAAAACAAAAACCCCAAAACCAAAACACAAGACCAACAGAGGAUUGAGCAUCA
B12: 90301638_90312025_2792_CDS_ENSG00000196730_ENST00000408954|human|control|control (ssRNA)
RNA: GGGAGUUCUACAGUCCGACGAUCGACAACAACAUGGAUUGACGUGGGAUCAUUUGCAGCAAAAUAGUCAUAACAGCAGAAAUACACAGGAUUUCCAGAGAACUCCCACACGCUGAAAUCGCCAACUCCAUUCAAAUAAGCGUUCAACAGAGGAUUGAGCAUCA
B13: chr7:97619395:97619396:-_ENSMUSG00000030614_ENSMUST00000032843|mus_mus|motif|central (ssRNA)
RNA: GGGAGUUCUACAGUCCGACGAUCCAGGGAUGCAUAGGUCUUCAAAGCUUCAUAUUUAACCUUGAAACUGUUUCGGAAAACGGAGUUUGCCAUUAUGCCAGACAAACUACUACUUGUUCCAAAGACCAAAGUUCCAUGUAUAUUCAACAGAGGAUUGAGCAUCA
B14: chr6:86474593:86474594:-_ENSMUSG00000051695_ENSMUST00000053015|mus_hu|motif|central (ssRNA)
RNA: GGGAGUUCUACAGUCCGACGAUCACAUUUCUUAUCGACAAACAGAAAUAAAAUUCAUGAGCCAAAAAACCCAAAACAAAACGGAAAACAGGGAAAAGCUUAUAAAACUAAAUAUGGAUCCCAGCAUUAACAGCUGAACAGAGACAACAGAGGAUUGAGCAUCA
B15: chr6:86474593:86474594:-_ENSMUSG00000051695_ENSMUST00000053015|mus_hu|FALSE|FALSE (ssRNA)
RNA: B14 RNA with G82U, G83A

The binders below were run against T1, UNK ZnF1-3 (human, UniProt Q9C0B0 31-174) (assay: nsRBNS (natural sequence RNA bind-n-seq); RBNS binding buffer (assumed for nsRBNS): 25 mM Tris pH 7.5, 150 mM KCl, 3 mM MgCl2, 0.01% Triton X-100, 500 ug/ml BSA, 20 U/ml SUPERase-In, 4 C; UNK is unkempt and MSI1 is Musashi-1; names of the RNAs are library labels; protein concentration not given here; high values mean tight binding).
T1 sequence: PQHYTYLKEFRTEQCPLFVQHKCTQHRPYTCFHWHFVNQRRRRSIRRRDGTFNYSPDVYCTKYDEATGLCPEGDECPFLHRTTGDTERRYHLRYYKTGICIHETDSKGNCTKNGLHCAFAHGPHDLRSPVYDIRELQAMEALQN
Binder B1 has a binding signal of 1.43 enrichment R.
B2 was tested, and the binding signal was 1.31 enrichment R.
For B3, the binding signal was 0.937 enrichment R.
For B4, the binding signal was 0.924 enrichment R.
Work on B5 yielded a binding signal of 0.285 enrichment R.
B6 gave a binding signal of 1.24 enrichment R.
With B7 the binding signal was 1.18 enrichment R.
For B8, the binding signal was 0.705 enrichment R.
B9 gave a binding signal of 0.512 enrichment R.
B10 was tested, and the binding signal was 0.673 enrichment R.
B11 gave a binding signal of 3.28 enrichment R.
For B12, the binding signal was 2.03 enrichment R.
Work on B13 yielded a binding signal of 0.591 enrichment R.
B14 showed a binding signal of 4.53 enrichment R.
With B15 the binding signal was 5.48 enrichment R.

From publication PMC12136788
